Data published in PubChem BioAssay (NCI).
Compounds without any hit were thinned out: in the full panel of roughly 79,000, 15% have a hit. Calls of active or inactive are those of the source. No stated cut-off is given here; in the data, active means growth inhibition above about 70%; inactive means the rest.

Assays:
[1] = NCI Yeast Anticancer Drug Screen. Data for the rad50 strain (AID 155);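 further: 0% = growth of vehicle-only cultures of the same strain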; conditions: S. cerevisiae rad50 strain growth inhibition; at 50.0 µM; hits give high values
Procedure, shortened: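 Vehicle-treated cultures provide the reference for the growth inhibition reported for compound-exposed, repair-deficient yeast.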

[2] = NCI Yeast Anticancer Drug Screen. Data for the mec2-1 strain (AID 157); conditions: S. cerevisiae mec2-1 strain, at 50.0 µM, hits give high values
Procedure, shortened: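 Mutant yeast (mec2-1) grown with compound; growth inhibition relative to vehicle control reported.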

[3] = NCI Yeast Anticancer Drug Screen. Data for the sgs1 mgt1 strain (AID 161);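 further: 0% = growth of cultures given vehicle only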; conditions: S. cerevisiae sgs1 mgt1 strain, at 50.0 µM, hits give high values
Procedure, shortened: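 Percent growth inhibition was derived by comparing compound-exposed mutant yeast with vehicle-exposed cultures. The strain carries alterations in DNA damage repair.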

[4] = NCI Yeast Anticancer Drug Screen. Data for the cln2 rad14 strain (AID 165);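 further: 0% = growth equal to vehicle treated cultures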; conditions: S. cerevisiae cln2 rad14 strain, at 50.0 µM, hits give high values
Procedure, shortened: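 Readout is yeast growth inhibition versus vehicle-treated controls, using a strain with cln2 and rad14 alterations exposed to compound.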

[5] = NCI Yeast Anticancer Drug Screen. Data for the bub3 strain (AID 167); conditions: S. cerevisiae bub3 mutant strain, at 50.0 µM, hits give high values
Procedure, shortened: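 Mutant yeast screening strain plus compound; vehicle-treated cultures serve as the 0% inhibition reference.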

[6] = NCI Yeast Anticancer Drug Screen. Data for the mlh1 rad18 strain (AID 175); conditions: S. cerevisiae mlh1 rad18 strain growth inhibition; at 50.0 µM; hits give high values
Procedure, shortened: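 Genetically defined yeast (DNA repair-deficient) exposed to compounds; growth inhibition determined relative to vehicle.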

Measured: growth inhibition

CN(C)CC(CN(C)C)C(=O)O
inactive: [1] -0.2% | [2] 2.75% | [3] -13.3% | [4] 22% | [5] -6.25% | [6] -15.7%

Oc1cccc(N=Cc2ccccc2O)c1
inactive: [1] 4.3% | [2] -4.85% | [3] 0.15% | [4] -18.8% | [5] -5.15% | [6] 0.15%

CCc1cc2c(O)c(c1)Cc1cc(CC)cc(c1O)Cc1cc(CC)cc(c1O)Cc1cc(CC)cc(c1O)Cc1cc(CC)cc(c1O)Cc1cc(CC)cc(c1O)Cc1cc(CC)cc(c1O)C2
inactive: [1] 6.55% | [2] 27.2% | [3] 19.8% | [4] 6.5% | [5] 6.9% | [6] 17.3%

O=C(/C=C/c1ccccc1)NN1CCOCC1
inactive: [1] 13.5% | [2] 3.25% | [3] 24.1% | [4] -34.5% | [5] 6.55% | [6] -2.95%

O=C1OC(c2ccccc2)=C/C1=C/c1ccc(Cl)cc1
inactive: [1] -1.2% | [2] -17.6% | [3] -6.65% | [4] -6.2% | [5] -7.3% | [6] -8.3%

COc1ccccc1/C=N/Nc1ccc([N+](=O)[O-])cc1[N+](=O)[O-]
inactive: [1] 6.45% | [2] 5.15% | [3] 3.35% | [4] -16.6% | [5] 16.8% | [6] 18.8%

O=C(O)C1Cc2c([nH]c3ccccc23)C(c2cccs2)N1 (stereo unspecified)
inactive: [1] 27.7% | [2] 7.6% | [3] 8.7% | [4] 0.5% | [5] -19.8% | [6] 14.3%

C/C(=N\Sc1cccc([N+](=O)[O-])c1)c1ccccc1O
active: [1] 91.2% | [2] 96.5% | [3] 96.2% | [4] 90.8% | [5] 94% | [6] 96%

COC(=O)/C(N=Nc1cccc(C)c1)=C(\C)O
inactive: [1] 8.65% | [2] 5.65% | [3] 5.3% | [4] 19.9% | [5] 9.8% | [6] -2.7%

CN(C(=O)/C=C/c1ccccc1)c1ccccc1
inactive: [1] 45.6% | [2] 13.4% | [3] 49.5% | [4] 27.1% | [5] 43.3% | [6] 32.4%

CCOC(=O)C(Nc1cc([N+](=O)[O-])ccc1C(=O)N1CCCCC1)(C(=O)OCC)N1CCCCC1
inactive: [1] 4.6% | [2] 12.8% | [3] 13.8% | [4] 3.8% | [5] 0.2% | [6] 15%

COc1ccc(C2CC(=O)NC2=O)cc1OC (stereo unspecified)
inactive: [1] 4.8% | [2] 17.4% | [3] -6.55% | [4] -12.2% | [5] 1.8% | [6] -5.65%

CCOC(=O)CCC(NC(=O)C(CCC(=O)OCC)NC(=O)C(Cc1ccc([N+](=O)[O-])cc1)NC(C)=O)C(=O)NNC(=O)OC(C)(C)C (stereo unspecified)
inactive: [1] -22.8% | [2] -28.4% | [3] -17% | [4] -3.35% | [5] -23.6% | [6] -7.3%

NC(Cc1ccsc1)C(=O)O (stereo unspecified)
inactive: [1] 0.15% | [2] 10.7% | [3] -22.7% | [4] -45.2% | [5] 20.5% | [6] -30.8%

Nc1ccccc1SC(CC(=O)c1ccccc1)c1cccc([N+](=O)[O-])c1 (stereo unspecified)
inactive: [1] -31.1% | [2] -26.1% | [3] 0.55% | [4] -29.6% | [5] -17.9% | [6] -13.5%

O=C(NC(=O)c1ccc(F)c(Cl)c1)NC1CC1
inactive: [1] 6.3% | [2] -1.15% | [3] 12% | [4] 14.2% | [5] 9.25% | [6] 5.3%

O=C(NC(CSSCC(NC(=O)OCc1ccccc1)C(=O)O)C(=O)O)OCc1ccccc1 (stereo unspecified)
inactive: [1] -8.6% | [2] -31.4% | [3] -2.4% | [4] -4.1% | [5] -33% | [6] -25.2%

OCCN1CCN(C2=Nc3cccnc3Nc3cscc32)CC1
inactive: [1] -41.2% | [2] -1.15% | [3] -22.6% | [4] -9.75% | [5] -5.05% | [6] -8.75%

CC12CCC(=O)C=C1CCC1C2C(=O)CC2(C)C1CCC2(O)C(=O)Cn1cc(F)c(=O)[nH]c1=O (stereo unspecified)
inactive: [1] 12.1% | [2] 9.5% | [3] 32.8% | [4] 11.9% | [5] -1.25% | [6] 6.5%

[N-]=[N+]=CC(=O)C1OC1c1ccc2ccccc2c1 (stereo unspecified)
inactive: [1] 0.8% | [2] 21.6% | [3] 0.8% | [4] 1.5% | [5] 14.3% | [6] 22.9%

Nc1ccc(O)c(C(=O)O)c1
inactive: [1] 24.1% | [2] 11.2% | [3] 11.2% | [4] 0.8% | [5] 1.35% | [6] 26.6%

CC(C)(Cc1ccc([N+](=O)[O-])cc1)[N+](=O)[O-]
inactive: [1] 7.95% | [2] 11.3% | [3] 4.3% | [4] -7.55% | [5] 12.4% | [6] -0.05%

CC12CCCC(C(=O)O)(C1)[C@H](C(C)(C)C(=O)O)CC2 (stereo partly specified)
inactive: [1] -29.5% | [2] -40.9% | [3] -15.7% | [4] 8.75% | [5] -4.2% | [6] -10.8%

CCCCCCC(=O)CC(SCCS)c1ccc(Cl)c(Cl)c1 (stereo unspecified)
inactive: [1] 4.65% | [2] 16.2% | [3] -4.3% | [4] 5.8% | [5] -1.4% | [6] 6.3%

Cc1[nH]c(=O)n2c(C)nnc2c1C(=O)O
inactive: [1] -5.3% | [2] -4.15% | [3] 1.95% | [4] -10.2% | [5] -2.7% | [6] -1.55%

CCCCCCCCCCCCCCCCS(=O)(=O)N/N=C/c1ccc2c(c1)OCO2
inactive: [1] 13.9% | [2] 3% | [3] 3.5% | [4] 4.05% | [5] -0.55% | [6] -3.25%

OCC1NCC(O)C(O)C1O (stereo unspecified)
inactive: [1] -6.6% | [2] -11.6% | [3] -14.4% | [4] 2.3% | [5] -8.3% | [6] 7.25%

CC1=CC(NCCC(=O)O)NC(=O)N1 (stereo unspecified)
inactive: [1] 4.25% | [2] -6.2% | [3] -18.1% | [4] -62.6% | [5] -1.75% | [6] -1.85%

C=CCOc1cc2c(cc1C(C)c1ccc(OCC)c(C)c1)OCO2 (stereo unspecified)
inactive: [1] 4.35% | [2] -8.95% | [3] -4.85% | [4] -70.5% | [5] 7.15% | [6] -1.6%

Cc1ccc(S(=O)c2ccccc2C(O)(C(F)(F)F)C(F)(F)F)cc1 (stereo unspecified)
active: [1] 76.2% | [2] 75.8% | [3] 74.6% | [6] 75.7%
inactive: [4] 59.6% | [5] 52.1%

O=C(O)C(=Cc1cccc2ccc3ccccc3c12)C(=O)O
inactive: [1] -8.7% | [2] -17.2% | [3] -4.8% | [4] -4.45% | [5] -1.8% | [6] -6.2%

COc1ccc2c(c1)CC1c3[nH]c4ccccc4c3CCN1C2 (stereo unspecified)
inactive: [1] 52.7% | [2] 35.5% | [3] 52.9% | [4] 32.5% | [5] 19.1%
active: [6] 79%

C=CCNC(=O)CCCCCCCC1C(CCCCCCCC)C2(Cl)C(Cl)=C(Cl)C1(Cl)C2(Cl)Cl (stereo unspecified)
inactive: [1] 23.6% | [2] -4.6% | [3] 18.2% | [4] -12.2% | [5] 1.75% | [6] 17.8%

Cc1ccc(S(=O)(=O)OC(CI)C2OC(c3ccccc3)OC3COC(c4ccccc4)OC32)cc1 (stereo unspecified)
inactive: [1] 0.25% | [2] 13.2% | [3] 7.7% | [4] 8.6% | [5] 16.1% | [6] 25.6%

CCC(C)(N)C(=O)O (stereo unspecified)
inactive: [1] 10% | [2] 13.3% | [3] 5.1% | [4] 2.6% | [5] 18.2% | [6] 4.05%

CCC(Cl)(c1ccccc1)C(O)C(=O)OC(C)C (stereo unspecified)
inactive: [1] 8% | [2] 2.65% | [3] 10.8% | [4] -2.35% | [5] -6.3% | [6] 11.8%

COC(=O)c1c2c(cc3c1CC1(Cc4cc5c(cc4C1=O)CCC5)C3)CCC2 (stereo unspecified)
inactive: [1] -23.4% | [2] -37% | [3] -2.4% | [4] 0.45% | [5] 10.8% | [6] 3.3%

C=CCOC(=O)CC
inactive: [1] 5.95% | [2] -13.2% | [3] -13% | [4] -6.05% | [5] -15.4% | [6] -10%

COC(=O)CC(=O)/C(=C/C(C/C=C(\C(=O)CC(=O)OC)C(=O)OC)OC)C(=O)OC (stereo unspecified)
inactive: [1] 40.1% | [2] 22.8% | [3] 8.9% | [4] 18.8% | [5] 3.85% | [6] 32.3%

Cc1cc2cc(Cl)ccc2nc1C(=O)c1ccccc1
inactive: [1] -5.75% | [2] -24.4% | [3] -3.3% | [4] 17.7% | [5] -6.65% | [6] -18.7%

S=C(Nc1ccccc1)Nc1ccccc1S
inactive: [1] -15.4% | [2] -19.8% | [3] 6.75% | [4] -20.4% | [5] 14.7% | [6] -18.9%
